KCNH2 3.1 inh: qHTS for Inhibitors of KCHN2 3.1: Mutant qHTS | Potassium voltage-gated channel subfamily H member 2, brain isoform KCNH2 3.1 (human) | U2OS KCNH2 3.1, thallium flux FluxOr; stronger effect = lower value | activity change, % (tested at about 1.8 µM) | actives 0.95% (n = 340,000);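 active means maximum activity change below -70%; inconclusive means maximum activity change from -70% to -50%; inactive means maximum activity change above -50%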;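 further: thallium influx rate constant from kinetic fluorescence after stimulation buffer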
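Normalized rate constant (relative to positive and negative DMSO controls) derived from a 2 min kinetic fluorescence read after stimulation; U2OS cells expressing the 3.1 isoform via virus at 1.77 x 10^8 /mL.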
MCF10A rerep: A quantitative high throughput screen for small molecules that induce DNA re-replication in MCF 10a normal breast cells | MCF 10A DNA re-replication, Hoechst nuclear intensity, 48 h | Potency, µM (series often up to 46.1 µM), actives largely listed as activators | actives 2.9% (n = 350,000) | AID 624296, 2012; further: nearly all actives have a fitted effect of over 50% in size
SW480 rerep: A quantitative high throughput screen for small molecules that induce DNA re-replication in SW480 colon adenocarcinoma cells; AID 624297, 2012; SW480 DNA re-replication, Hoechst DNA content imaging, 48 h; actives 1.8% (n = 340,000); Potency, µM (titrated, usually from 46.1 µM), actives largely listed as activators; further: nearly all actives have a fitted effect of over 55% in size
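Per well, 250 cells were exposed to pinned compound for 48 hr. Nuclear DNA was visualised with Hoechst (40 min, 37 C) and total object intensity recorded by fluorescence scanning.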
KCNH2 WT inh: qHTS for Inhibitors of KCHN2 3.1: Wildtype qHTS; actives 0.37% (n = 340,000); activity change, % at 1.84 µM; Voltage-gated inwardly rectifying potassium channel KCNH2 (Homo sapiens), Q12809; U2OS, BacMam KCNH2, thallium flux FluxOr; stronger effect = lower value;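 active means maximum activity change below -70%; inconclusive means maximum activity change between -70% and -50%; inactive means maximum activity change above -50%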
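U2OS cells were transduced with wild-type KCNH2 virus (2.03 x 10^8 / mL) for 4 h at room temperature, then cultured overnight at 37 C. Thallium flux was read with FluxOr dye. Rate constants were normalized to DMSO controls.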
KB-3-1 cytotox: qHTS assay for MDR1-selective chemotherapeutics: Primary screen using the parental adenocarcinoma cell KB-3-1 | KB-3-1 viability, CellTiter-Glo ATP luminescence, 72 h | Potency, µM (series often up to 46.1 µM), usual class: cytotoxic | AID 1347075, 2019 | actives 1.4% (n = 400,000); further: nearly all actives have a fitted effect of over 60% in size
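Luminescent ATP read-out (CellTiter-Glo) measures survival of drug-naive KB-3-1 cells after 72 h compound exposure at 37 °C. Titration series was screened from lowest to highest concentration, with DMSO vehicle plates as background controls.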
KB-V1 cytotox: qHTS assay for MDR1-selective chemotherapeutics: Primary screen using the drug-selected MDR subline cells KB-V1; KB-V1 MDR cells viability, CellTiter-Glo, 72 h; Potency, µM (doses to about 46.1 µM), most hits filed as cytotoxic; actives 3.4% (n = 400,000); AID 1347076, 2019; further: nearly all actives have a fitted effect of over 60% in size
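KB-V1, DMEM (no phenol red) + 10% FBS; cpd pin-transferred, titration series; 72 h, 37 degrees C; CellTiter-Glo, luminescence. Data normalized, curve-fit.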
A number is an active result; - = inactive; ? = inconclusive; . = not tested or not shown; ! = not active in a repeat; [ ] = dose if it differs, or a comment. Hits are enriched below; roughly 7.6% of the tested compounds scored in any of these assays. Unless noted, the call rests on the fitted dose curve; in most records, active means well fitted curve in the direction sought with a large enough effect; inconclusive means small, poorly fitted or top-dose-only effect, or another doubt; inactive means no such curve, though single readings can be large; an effect the other way counts as inactive or inconclusive.

SMILES	KCNH2 3.1 inh	MCF10A rerep	SW480 rerep	KCNH2 WT inh	KB-3-1 cytotox	KB-V1 cytotox
CCn1ccc2cc(S(=O)(=O)N3CCC(C(=O)NCc4ccc(OC(C)C)cc4)CC3)ccc21	.	.	.	.	-	-
O=C1Cc2c([nH]c3ccc(Br)cc23)-c2ccccc2N1	-	4.1µM	-	-	?	?
O=C(Oc1cccc2cccnc12)c1cccs1	-	5.2µM	?	-	?	12µM
CC(=O)N1CCCC(C)(C(=O)Nc2ccc3oc(C)nc3c2)C1 (stereo not given)	.	.	.	.	-	-
COc1ccc(-n2ncc3c(NCCCN4CCOCC4)ncnc32)cc1	-	-	-	-	-	-
N=C1S/C(=C\c2cccc3ccccc23)C(=O)N1c1ccc(F)cc1	-	?	18µM	-	7.3µM	7.3µM
CC1(C)Cc2c(c(N3CCOCC3)nc3snc(N)c23)CO1	-	10µM	-	-	20µM	-
CC(Sc1nnnn1-c1ccc(Cl)cc1)C(=O)NCC(=O)Nc1ccc(F)c(F)c1F (stereo not given)	-	-	-	-	-	16µM
COc1ccc(NC(=O)N2CCCC(c3nc(-c4ccc(C(C)C)cc4)no3)C2)cc1 (stereo not given)	-	?	-	-	?	8.2µM
Cc1ccc(NC(=O)c2cnc3sc(N4CCOCC4)nn3c2=O)cc1N(C)C	.	.	.	.	-	-
Cc1cc(C(=O)O)ccc1-c1ccc(/C=C2\NC(=O)N(Cc3ccc(F)cc3)C2=O)o1	-	3.66µM	9.2µM	-	-	-
Cn1nnnc1Sc1ncnc2scc(-c3cccc(F)c3)c12	.	?	-	.	-	-
Cc1ccc(C)c(CN2CCC(CNC(=O)Nc3ccc(Br)cc3F)CC2)c1	-71	?	?	-	?	?
Cc1cc(Cl)c(S(=O)(=O)Nc2cc(S(=O)(=O)N3CCOCC3)ccc2F)cc1OCC(N)=O	-	0.65µM	-	-	-	-
Cc1ccnc2cc(Cl)c(Cl)cc12	.	.	.	.	-	?
Cc1noc(C)c1CSCC(=O)Nc1cccc(C(F)(F)F)c1	-	18.4µM	-	-	.	.
CCc1cc2c(=O)c(-c3ccc4c(c3)OCCO4)coc2c(CN2CCCCC2C)c1O (stereo not given)	-	?	?	-	?	-
CCOc1ccc(OCC)c(NC(=O)C2CCCN(c3ncccn3)C2)c1 (stereo not given)	-	-	-	-	-	-
O=C(Nc1ccc(S(=O)(=O)N2CCOCC2)cc1)c1ccc([N+](=O)[O-])s1	-	13µM	-	-	5.2µM	?
CCOc1ccc(NC(=O)CC2C(=O)N(C)C(=S)N2Cc2ccco2)cc1 (stereo not given)	-	-	-	-	-	-
CCCNC(=O)N[C@H]1CC[C@@H](CCn2cc(-c3cccc(F)c3)nn2)O[C@@H]1CO	.	.	.	.	-	-
Cc1c(Cc2ccccc2)sc(/N=C/c2ccc3ccccc3c2)c1C(N)=O	-	2.9µM	1.2µM	-	?	0.92µM
Cc1nn(C(C)c2n[nH]c(=S)n2-c2cccc(Cl)c2)c(C)c1[N+](=O)[O-] (stereo not given)	-	-	-	-	-	-
COc1ccc(/C=C/c2cc(C(F)(F)F)[nH]c(=O)n2)cc1OC	-	?	16µM	-	?	-
FC(F)(F)c1cc(CCN2CCNC[C@H]2Cc2cccc3ccccc23)cc(C(F)(F)F)c1	-	16µM	?	-	-	-
SMILES	KCNH2 3.1 inh	MCF10A rerep	SW480 rerep	KCNH2 WT inh	KB-3-1 cytotox	KB-V1 cytotox
Cc1cc(Nc2ccccc2)n(-c2nc3ccccc3[nH]2)n1	-	?	-	-	?	?
Cc1ccccc1N/N=C/c1c(C)nc2ccccn12	-	16µM	-	-	-	-
COc1ccc(S(=O)(=O)N(Cc2ccccc2)c2ccccc2C(=O)O)cc1	-	-	-[9.22 µM]	-	-	-
COc1cccc(CNC(=O)CCn2cnc3ccccc3c2=O)c1	.	.	.	.	-	-
O=C(NCCCCCCNC(=O)c1ccncc1)c1ccncc1	-	-	-	-	-	?
O=C(O)/C(=C\c1cccc(OCc2ccccc2)c1)c1ccc(F)cc1	-	-	-	-	-	-
C/C(=N\Nc1nc(C)cc(-c2ccccc2)n1)c1ccccc1	-	-	?	-	-	6.51µM
Cc1nc([N+](=O)[O-])cn1CC(=O)c1ccc2c(c1)OCCO2	.	.	.	.	-	-
Cc1ccc(CN2CCN(Cc3cccn3-c3nccs3)CC2CCO)cc1 (stereo not given)	-88.3	-	-	-	-	-
O=C(Nc1ccccc1N1CCCCC1)c1ccc(-c2ccc(Cl)cc2)o1	-	?	2.9µM	-	8.2µM	21µM
O=C(CSc1nnnn1-c1ccccc1)Nc1ccc(N2CCOCC2)c(Cl)c1	-	-	-	-	-	-
COc1ccc2oc(C)c(C(=O)c3ccc([N+](=O)[O-])cc3)c2c1	-	?	-	-	?	14.6µM
S=C(NCCc1ccccc1)N1CCn2cccc2C1c1cccnc1 (stereo not given)	-	-	-	-	-	?
Cc1ccc2c(c1)c1c(n2CC(O)Cn2nc(C)c(Br)c2C)CCCC1 (stereo not given)	-	23µM	-	-	?	21µM
CCCn1c(/C=C/c2ccccc2)nc2ccccc21	-	23.1µM	?	-	-	-
CC(=O)NNS(=O)(=O)c1scc(S(=O)(=O)c2ccc(Cl)cc2)c1C	-	-	-	-	-	-
O=C(Nc1ccc2oc(Cc3ccc(Cl)cc3)nc2c1)c1cccnc1	-	?	16.4µM	-	-	?
CCOC(=O)c1cn2nc(-c3ccc(OC)cc3)cc2nc1C1CCN(C(=O)OC(C)(C)C)CC1	-	?	-	-	-	6.51µM
CCCCC(CC)C(=O)Nc1cc(C(=O)NCc2ccc(C)cc2)ccc1N1CCC2(CC1)CC(c1cccc(Br)c1)=NO2 (stereo not given)	-	-	-[9.22 µM]	-	-	?
Fc1ccc(CNCc2ccccc2C(F)(F)F)cc1	-	-	18µM	-	-	-
